# Source: PubChem BioAssay AID1159580 (chemical genetic matrix, 2015)
# The campaign covered roughly 5,500 compounds. About 2,000 (36%) were called active. About 18% were inconclusive and are not listed. Some of the results follow. A number with no mark means an inactive call. Rule as the data show it: active = normalized growth mostly below about 0.91 (no sharp cut-off); inconclusive = no clear call, values can overlap the other calls; inactive = mostly above about 0.92.
# Test: chemical genetic growth profiling, strain panel (AID 1159580);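 also: tested at 20 µM; growth read once vehicle control cultures reached saturation at 30 °C; 1 = growth at the plate median or of vehicle wells; lower values mean less growth of the strain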
# Settings: S. cerevisiae deletion strains, growth OD
smiles,measurement,setting,value
CO/N=C1/CN(c2nc3c(cc2F)c(=O)c(C(=O)O)cn3C2CC2)CC1CN (centres undefined),normalized growth,"locus YAL021C, strain ccr4, active compounds read low",1
same,normalized growth,"locus YAL026C, strain drs2, active compounds read low",1.02
same,normalized growth,"locus YAL030W, strain snc1, active compounds read low",0.992
same,normalized growth,"locus YBL061C, strain skt5, active compounds read low",0.99
same,normalized growth,"locus YBR009C, strain hhf1, active compounds read low",0.953
same,normalized growth,"locus YBR023C, strain chs3, active compounds read low",1.02
same,normalized growth,"locus YBR171W, strain sec66, active compounds read low",1.02
same,normalized growth,"locus YBR231C, strain swc5, active compounds read low",0.998
same,normalized growth,"locus YBR279W, strain paf1, active compounds read low",1.02
same,normalized growth,"locus YCL011C, strain gbp2, active compounds read low",1.01
same,normalized growth,"locus YCL016C, strain dcc1, active compounds read low",0.973
same,normalized growth,"locus YCL069W, strain vba3, active compounds read low",1.02
same,normalized growth,"locus YCR088W, strain abp1, active compounds read low",1.02
same,normalized growth,"locus YDL005C, strain med2, active compounds read low",1.04
same,normalized growth,"locus YDL040C, strain nat1, active compounds read low",1
same,normalized growth,"locus YDR001C, strain nth1, active compounds read low",1.02
same,normalized growth,"locus YDR069C, strain doa4, active compounds read low",0.979
same,normalized growth,"locus YDR137W, strain rgp1, active compounds read low",1.07
same,normalized growth,"locus YDR159W, strain sac3, active compounds read low",0.975
same,normalized growth,"locus YDR195W, strain ref2",0.979
same,normalized growth,"locus YDR297W, strain sur2, active compounds read low",1
same,normalized growth,"locus YDR334W, strain swr1, active compounds read low",1.02
same,normalized growth,"locus YDR335W, strain msn5, active compounds read low",1.01
same,normalized growth,"locus YDR392W, strain spt3, active compounds read low",0.937
same,normalized growth,"locus YEL003W, strain gim4, active compounds read low",1.03
same,normalized growth,"locus YEL037C, strain rad23, active compounds read low",1.02
same,normalized growth,"locus YEL061C, strain CIN8 (second series), active compounds read low",1.01
same,normalized growth,"locus YER015W, strain faa2, active compounds read low",1.01
same,normalized growth,"locus YER016W, strain bim1, active compounds read low",1.04
same,normalized growth,"locus YER111C, strain swi4, active compounds read low",1.03
same,normalized growth,"locus YER155C, strain BEM2 (second series), active compounds read low",0.977
same,normalized growth,"locus YFR010W, strain ubp6, active compounds read low",0.982
same,normalized growth,"locus YGL167C, strain pmr1, active compounds read low",1.01
same,normalized growth,"locus YGL173C, strain kem1, active compounds read low",0.987
same,normalized growth,"locus YGL227W, strain vid30, active compounds read low",1.01
same,normalized growth,"locus YGL240W, strain doc1, active compounds read low",0.967
same,normalized growth,"locus YGL253W, strain hxk2, active compounds read low",1.02
same,normalized growth,"locus YHR013C, strain ard1, active compounds read low",1.02
same,normalized growth,"locus YHR027C, strain rpn1, active compounds read low",1
same,normalized growth,"locus YHR030C, strain SLT2, active compounds read low",0.983
same,normalized growth,"locus YHR079C, strain IRE1, active compounds read low",0.949
same,normalized growth,"locus YHR142W, strain chs7, active compounds read low",1.02
same,normalized growth,"locus YJL092W, strain hpr5, active compounds read low",0.973
same,normalized growth,"locus YJL095W, strain BCK1 (second series), active compounds read low",0.992
same,normalized growth,"locus YJL095W, strain BCK1, active compounds read low",0.98
same,normalized growth,"locus YJL115W, strain asf1, active compounds read low",0.956
same,normalized growth,"locus YJL129C, strain trk1, active compounds read low",0.997
same,normalized growth,"locus YJL154C, strain vps35, active compounds read low",1.02
same,normalized growth,"locus YJL164C, strain tpk1, active compounds read low",0.985
same,normalized growth,"locus YJL166W, strain qcr8, active compounds read low",0.998
same,normalized growth,"locus YJL187C, strain SWE1, active compounds read low",0.998
same,normalized growth,"locus YJR066W, strain TOR1, active compounds read low",0.949
same,normalized growth,"locus YKL160W, strain elf1, active compounds read low",1.02
same,normalized growth,"locus YKR026C, strain gcn3, active compounds read low",1.01
same,normalized growth,"locus YKR091W, strain srl3, active compounds read low",1.01
same,normalized growth,"locus YLL001W, strain dnm1, active compounds read low",0.98
same,normalized growth,"locus YLL026W, active compounds read low",1.01
same,normalized growth,"locus YLL041C, strain sdh2, active compounds read low",1.02
same,normalized growth,"locus YLR027C, strain aat2, active compounds read low",1.01
same,normalized growth,"locus YLR113W, strain HOG1, active compounds read low",0.999
same,normalized growth,"locus YLR221C, strain rsa3, active compounds read low",0.98
same,normalized growth,"locus YLR258W, strain gsy2, active compounds read low",1.02
same,normalized growth,"locus YLR262C, strain YPT6 (second series), active compounds read low",0.978
same,normalized growth,"locus YLR320W, strain mms22, active compounds read low",0.707 (active)
same,normalized growth,"locus YLR342W, strain FKS1, active compounds read low",0.958
same,normalized growth,"locus YLR357W, strain rsc2, active compounds read low",0.981
same,normalized growth,"locus YLR370C, strain arc18, active compounds read low",1.02
same,normalized growth,"locus YLR384C, strain iki3, active compounds read low",1.01
same,normalized growth,"locus YML120C, strain ndi1, active compounds read low",0.998
same,normalized growth,"locus YMR058W, strain fet3, active compounds read low",0.816 (active)
same,normalized growth,"locus YMR125W, strain sto1, active compounds read low",1.02
same,normalized growth,"locus YMR129W, active compounds read low",1.01
same,normalized growth,"locus YMR205C, strain PFK2, active compounds read low",1.01
same,normalized growth,"locus YMR231W, strain pep5, active compounds read low",1.01
same,normalized growth,"locus YNL071W, strain lat1, active compounds read low",1.02
same,normalized growth,"locus YNL183C, strain NPR1, active compounds read low",0.903
same,normalized growth,"locus YNL209W, strain ssb2, active compounds read low",1.01
same,normalized growth,"locus YNL248C, strain rpa49, active compounds read low",1.02
same,normalized growth,"locus YNL322C, strain KRE1 (second series), active compounds read low",1.03
same,normalized growth,"locus YNR049C, strain mso1, active compounds read low",1.01
same,normalized growth,"locus YOR001W, strain rrp6, active compounds read low",1.01
same,normalized growth,"locus YOR070C, strain gyp1, active compounds read low",1
same,normalized growth,"locus YOR080W, strain dia2, active compounds read low",0.974
same,normalized growth,"locus YOR083W, strain WHI5, active compounds read low",0.987
same,normalized growth,"locus YOR106W, strain vam3, active compounds read low",0.993
same,normalized growth,"locus YOR231W, strain MKK1, active compounds read low",0.989
same,normalized growth,"locus YOR265W, strain rbl2, active compounds read low",1.01
same,normalized growth,"locus YOR270C, strain vph1, active compounds read low",1.03
same,normalized growth,"locus YOR290C, strain snf2, active compounds read low",1.03
same,normalized growth,"locus YPL051W, strain arl3, active compounds read low",1
same,normalized growth,"locus YPL078C, strain atp4, active compounds read low",1.04
same,normalized growth,"locus YPL106C, strain sse1, active compounds read low",1.01
same,normalized growth,"locus YPL240C, strain hsp82, active compounds read low",1.02
same,normalized growth,"locus YPL256C, strain CLN2, active compounds read low",1
